# Measured values reported in PubChem BioAssay AID1259418 (Broad Institute, 2018).
# Hit rate of the full screen: of about 3,400 compounds, about 840 (25%) were called active. Not shown: some 11% with an inconclusive outcome. Not all results are given here. Measured potencies and affinities stand elsewhere. Values without a mark were called inactive.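 How the source made its calls: active means fitted half-maximal concentration of signal decrease at or below twice the sample's top tested concentration; inconclusive means flat curve between -70 and -30 percent, or poor fit; inactive means flat within 30 percent, signal rise, or potency above limit.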
# Assay: T. gondii growth inhibition with IFN-gamma, dose response, cell-based, ME49Luc, HeLa, luciferase, 72 h (AID 1259418)
# Conditions: T. gondii ME49Luc in IFN-y HeLa, hits give low values, -100% = high-dose IFN-γ control wells; at 19.5 µM unless noted
row,Compound,max activity
1,Cc1nc(CCNC(=O)C2CCN(S(=O)(=O)c3ccc(F)c(F)c3)CC2)cs1,10.4% [at 5 µM]
2,Cc1ccc2c(c1C)-n1cccc1C1(CCN(C(=O)c3cccc(F)c3)CC1)N2,-11.1% [at 0.35 µM]
3,O=C(NCc1cccnc1)C1CCN(Cc2cc3ccccc3n2Cc2ccccc2Cl)CC1,-4.69% [at 1.35 µM]
4,Cc1ccccc1Cn1c(CN2CCC(C(=O)NCCC(C)N3CCCC3)CC2)cc2ccccc21 (configuration not stated),15.2% [at 0.16 µM]
5,O=C(NCCN1CCCC1)C1CCN(Cc2cc3ccccc3n2Cc2ccccc2Cl)CC1,6.81%
6,O=C(Nc1ccc(-c2nc(-c3ccccc3)co2)cc1)Nc1ccccc1F,103%
7,COc1ccc(Cl)cc1NC(=O)N1CCc2nc(-c3ccccc3)sc2C1,-14.8% [at 0.35 µM]
8,CN(Cc1ccccn1)C(=O)C1=NOC2(CCN(S(=O)(=O)c3cccc(F)c3)C2)C1 (configuration not stated),23.5% [at 10 µM]
9,Cc1ccc(-c2coc(-c3ccc(NC(=O)Nc4ccc(F)c(Cl)c4)cc3)n2)cc1,49.3%
10,CCc1c(C)sc2c1CCN(Cc1nc(-c3ccc(C(C)C)cc3)oc1C)C2c1ccccc1 (configuration not stated),9.71%
11,Cc1ccccc1C(=O)Nc1cnc(N2CCC(C(N)=O)(N3CCCCC3)CC2)c(C(=O)O)c1,-6.96% [at 1.35 µM]
12,CCc1ccc(S(=O)(=O)N2CCC3(CC2)NCCN=C3NCc2cc(F)cc(F)c2)cc1,16.8%
13,CC(C)Cc1ccc(S(=O)(=O)N2CCC3(CC2)NCCN=C3NCc2cccc(F)c2)cc1,16.8% [at 10 µM]
14,CCc1ccc(S(=O)(=O)N2CCC3(CC2)NCCN=C3NCc2ccc(Cl)cc2)cc1,17.4% [at 10 µM]
15,Cc1cnn(C(C)C(=O)N2CCc3[nH]nc(-c4ccc(F)c(F)c4)c3C2)c1 (configuration not stated),11.2%
16,Cc1ccc(-c2coc(-c3ccc(NC(=O)Nc4ccccc4Cl)cc3)n2)cc1,13.9% [at 0.16 µM]
17,COC(=O)C1CCN(S(=O)(=O)c2cc3c4c(c2)CCC(=O)N4CCC3)CC1,9.1% [at 1.35 µM]
18,CCOc1ccc(-c2nc3c(s2)CN(S(=O)(=O)c2cc(C)cc(C)c2)CC3)cc1,-12.1% [at 2.6 µM]
19,COc1ccc(-c2nc(NCc3cccc(Cl)c3)c3ccccc3n2)cc1,-12% [at 0.35 µM]
20,CCc1c(C)sc2c1CCN(Cc1nc(-c3ccc(Cl)cc3)oc1C)C2c1ccccc1 (configuration not stated),38.9% [at 10 µM]
21,CCc1ccccc1NC(=O)N1CCc2nc(-c3ccc(C)cc3)sc2C1,-16.8%
22,Clc1ccc(-c2nc(N3CCN(Cc4ccc5c(c4)OCO5)CC3)c3ccccc3n2)cc1,21.6% [at 2.6 µM]
23,O=C(Nc1ccc(Cl)cc1)Nc1ccc(-c2nc(-c3ccccc3)co2)cc1,-18.8% [at 2.6 µM]
24,COc1ccc(-c2nc(CN(c3ccc(OC)cc3)S(=O)(=O)c3ccc(C)cc3)c(C)o2)cc1,-10.7% [at 0.16 µM]

row,Compound,max activity
1,Cc1oc(-c2ccccc2)nc1CN(c1ccccc1)S(=O)(=O)c1ccccc1,6.75% [at 2.6 µM]
2,COc1ccc(-c2nc(CN(c3ccc(OC)cc3)S(=O)(=O)c3ccc(OC)cc3)c(C)o2)cc1,16.7% [at 5 µM]
3,COc1ccc(-c2nc(CN(c3ccc(OC)cc3)S(=O)(=O)c3ccccc3)c(C)o2)cc1,21.2% [at 5 µM]
4,COc1ccc(N(Cc2nc(-c3ccc(C)cc3)oc2C)S(=O)(=O)c2ccc(OC)cc2)cc1,6.72% [at 1.35 µM]
5,Cc1oc(-c2ccc(OC(C)C)cc2)nc1CN(c1ccccc1)S(=O)(=O)c1ccccc1,5.29%
6,COc1ccc(S(=O)(=O)N2CCC[C@@H]2C(=O)NCCc2csc(C)n2)cc1,-6.98% [at 5 µM]
7,CCc1ccccc1NC(=O)COc1nc(C)nc2ccccc12,-12.9% [at 2.6 µM]
8,COCCNC(=O)C1(C)CCC(=O)N1CCc1c[nH]c2ccccc12 (configuration not stated),3.62%
9,O=C(CC1N=C2c3ccccc3N=C(SCc3cccc(F)c3)N2C1=O)NCc1ccc2c(c1)OCO2 (configuration not stated),67.4%
10,Cc1cccc(CN2CCC3(CC2)N=C(c2cccc(F)c2)C(=O)N3)c1,-7.22%
11,Cc1cccc(-c2noc(-c3nnn(Cc4nc(-c5cccc(Cl)c5)oc4C)c3C)n2)c1,60.4%
12,CCN1CC(C(=O)O)CN2CCN(C(=O)c3ccncc3F)CC2C1 (configuration not stated),5.55%
13,COc1ccc(-c2nc(Nc3ccc(C(C)C)cc3)c3ccccc3n2)cc1,12% [at 5 µM]
14,O=C(NCCc1csc(-c2ccccc2)n1)[C@H]1CSCN1C(=O)c1cccc(F)c1,-24.5%
15,O=C(NCCc1csc(-c2ccccc2)n1)[C@H]1CCCN1C(=O)c1ccco1,-10.6% [at 0.16 µM]
16,CN(C)C(=O)c1cccc(-c2ccc3c(c2)[C@H]2[C@H](CCN2C(=O)Cc2ccccc2)[C@@H](CO)N3)c1,24.7% [at 5 µM]
17,Cc1ccc(S(=O)(=O)N2CC[C@@H]3[C@H]2c2cc(-c4cccc(C(=O)N(C)C)c4)ccc2N[C@@H]3CO)cc1,21.6% [at 10 µM]
18,O=C(Cc1ccccc1)N1CC[C@H]2[C@H](CO)Nc3ccc(C4=CCCCC4)cc3[C@H]21,30.4% [at 10 µM]
19,COc1ccccc1-c1ccc2c(c1)[C@H]1[C@H](CCN1Cc1ccccc1F)[C@@H](CO)N2,11.2% [at 1.2 µM]
20,CCOc1ccc(C(=O)N2CCC3(CC2)Nc2cc(F)ccc2-n2cccc23)cc1,-6.53% [at 5 µM]
21,O=C(COc1ccccc1)N1CCC2(CC1)Nc1ccc(Cl)cc1-n1cccc12,8.01% [at 0.35 µM]
22,Cc1cccc(OCC(=O)N2CCC3(CC2)Nc2ccc(C)c(C)c2-n2cccc23)c1,8.26% [at 0.16 µM]
23,O=C(COc1ccc(Cl)cc1)N1CCC2(CC1)Nc1ccc(Cl)cc1-n1cccc12,3.74% [at 0.68 µM]
24,O=C(COc1ccc(Cl)cc1)N1CCC2(CC1)Nc1cc(F)ccc1-n1cccc12,9.43% [at 0.16 µM]

row,Compound,max activity
1,Cc1nc2ccccc2n1CC(O)Cn1c2ccccc2c2ccccc21 (configuration not stated),28.9%
2,CCOc1ccc(NC(=O)Nc2ccc(-c3nc(-c4ccc(C)cc4C)co3)cc2)cc1,21.2% [at 0.16 µM]
3,CCc1ccc2c(c1)cc(S(=O)(=O)c1ccccc1)c(=O)n2CC(=O)NC1CCCCC1,-12.7% [at 1.35 µM]
4,N#Cc1cccc(-c2ccc([C@H]3[C@H]4CN(Cc5ccccc5F)CCCCN4[C@H]3CO)cc2)c1,26.6% [at 10 µM]
5,COc1ccccc1NC(=O)N1CCCCN2[C@H](CO)[C@@H](c3ccc(-c4cccc(C#N)c4)cc3)[C@H]2C1,24.8% [at 10 µM]
6,Cc1cccc(Cn2c(CN3CCC(C(=O)N4CCCC4)CC3)cc3ccccc32)c1,-9.03% [at 0.35 µM]
7,Cc1ccc(C2=NC3(CCN(CC(=O)Nc4ccccc4C(F)(F)F)CC3)NC2=O)cc1,-14.3% [at 0.35 µM]
8,CN(C)c1ccc(-c2nc3c([nH]2)c(=O)n(C)c(=O)n3C)cc1,17.3% [at 10 µM]
9,Cc1ccc(-c2coc(-c3ccc(NC(=O)Nc4cc(F)ccc4F)cc3)n2)c(C)c1,-9.54% [at 5 µM]
10,COc1ccc(CN2CCC3(CC(n4cnnc4)CO3)C2)cc1 (configuration not stated),33.5%
11,COCCCN1CCc2nc(SCc3nc(-c4ccccc4)oc3C)[nH]c(=O)c2C1,21% [at 2.6 µM]
12,COc1ccc(CN2CCc3nc(SCc4nc(-c5ccccc5)oc4C)[nH]c(=O)c3C2)cc1,-18.7% [at 2.6 µM]
13,COc1ccccc1CN1CCc2nc(SCc3nc(-c4cccc(C)c4)oc3C)[nH]c(=O)c2C1,14.5% [at 0.35 µM]
14,COc1ccc(NC(=O)CN2CCC3(CC2)N=C(c2cccc(F)c2)C(=O)N3)cc1OC,28.6% [at 10 µM]
15,COc1ccc(-c2nc(NCCCN(Cc3ccco3)C3CCCC3)c3ccccc3n2)cc1,-19.2% [at 5 µM]
16,CN(c1nc(-c2ccc(Cl)cc2)nc2ccccc12)C1CCCCC1,11.9% [at 0.68 µM]
17,CCN(CCN(C)C)c1nc(-c2ccc(OC)cc2)nc2ccccc12,-29.5%
18,CCCN(CCC)c1nc(-c2ccc(OC)cc2)nc2ccccc12,-8.92% [at 0.35 µM]
19,CCCCN(Cc1ccco1)c1nc(-c2ccc(OC)cc2)nc2ccccc12,14.7% [at 0.35 µM]
20,COc1ccc(-c2nc(N(Cc3ccco3)C3CCCCC3)c3ccccc3n2)cc1,-11.5% [at 2.6 µM]
21,COc1ccc(-c2nc(N(C)c3ccc(F)cc3)c3ccccc3n2)cc1,36%
22,COc1ccc(-c2nc(N(CCN(C)C)Cc3ccccc3)c3ccccc3n2)cc1,-20.1% [at 5 µM]
23,NC(=O)C1(N2CCCCC2)CCN(c2ccc(NC(=O)c3cccc(Cl)c3)cc2C(=O)O)CC1,1%
24,Cc1ccc(-c2coc(-c3ccc(NC(=O)Nc4ccc(C)c(F)c4)cc3)n2)cc1,19.5% [at 10 µM]
